Data from PubChem BioAssay AID1159580 (chemical genetic matrix, 2015).
The campaign covered roughly 5,500 compounds. About 2,000 (36%) were called active. Not shown: some 18% with an inconclusive outcome. No stated cut-off is given here; in the data, active means normalized growth mostly below about 0.91 (no sharp cut-off); inconclusive means no clear call, values can overlap the other calls; inactive means mostly above about 0.92. The list shows a part of the results.

Test: chemical genetic growth profiling, strain panel (AID 1159580);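 further: tested at 20 µM; growth read once vehicle control cultures reached saturation at 30 °C; 1 = growth at the plate median or of vehicle wells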
Details: growth OD
[1] = S. cerevisiae deletion strains, locus YAL013W, strain DEP1, stronger effect = lower value
[2] = S. cerevisiae deletion strains, locus YBR229C, strain ROT2, stronger effect = lower value
[3] = S. cerevisiae deletion strains, locus YDL101C, strain DUN1, stronger effect = lower value
[4] = S. cerevisiae deletion strains, locus YDR150W, strain NUM1, stronger effect = lower value
[5] = S. cerevisiae deletion strains, locus YEL061C, strain CIN8, stronger effect = lower value
[6] = S. cerevisiae deletion strains, locus YGR078C, strain PAC10, stronger effect = lower value
[7] = S. cerevisiae deletion strains, locus YGR229C, strain SMI1, stronger effect = lower value
[8] = S. cerevisiae deletion strains, locus YHR030C, strain SLT2, stronger effect = lower value
[9] = S. cerevisiae deletion strains, locus YHR087W, strain rtc3, stronger effect = lower value
[10] = S. cerevisiae deletion strains, locus YJR043C, strain POL32, stronger effect = lower value
[11] = S. cerevisiae deletion strains, locus YJR075W, strain HOC1, stronger effect = lower value
[12] = S. cerevisiae deletion strains, locus YKL190W, strain CNB1, stronger effect = lower value
[13] = S. cerevisiae deletion strains, locus YLR039C, strain RIC1, stronger effect = lower value
[14] = S. cerevisiae deletion strains, locus YLR058C, strain SHM2 (second series), stronger effect = lower value
[15] = S. cerevisiae deletion strains, locus YLR085C, strain ARP6, stronger effect = lower value
[16] = S. cerevisiae deletion strains, locus YLR262C, strain YPT6, stronger effect = lower value
[17] = S. cerevisiae deletion strains, locus YML094W, strain GIM5, stronger effect = lower value
[18] = S. cerevisiae deletion strains, locus YMR219W, strain ESC1, stronger effect = lower value
[19] = S. cerevisiae deletion strains, locus YMR263W, strain SAP30, stronger effect = lower value
[20] = S. cerevisiae deletion strains, locus YMR307W, strain GAS1, stronger effect = lower value
[21] = S. cerevisiae deletion strains, locus YNL153C, strain GIM3, stronger effect = lower value
[22] = S. cerevisiae deletion strains, locus YNL298W, strain CLA4 (second series), stronger effect = lower value
[23] = S. cerevisiae deletion strains, locus YNL322C, strain KRE1, stronger effect = lower value
[24] = S. cerevisiae deletion strains, locus YNR030W, strain Alg12, stronger effect = lower value
[25] = S. cerevisiae deletion strains, locus YPL055C, strain LGE1, stronger effect = lower value
[26] = S. cerevisiae deletion strains, locus YPL241C, strain CIN2, stronger effect = lower value
[27] = S. cerevisiae deletion strains, locus YPR135W, strain CTF4, stronger effect = lower value
[28] = S. cerevisiae strains, strain wild type, stronger effect = lower value
[29] = S. cerevisiae deletion strains, locus YCL061C, strain MRC1, stronger effect = lower value
[30] = S. cerevisiae deletion strains, locus YNL128W, strain TEP1, stronger effect = lower value
[31] = S. cerevisiae deletion strains, locus YOL006C, strain TOP1, stronger effect = lower value
[32] = S. cerevisiae deletion strains, locus YJL187C, strain SWE1, stronger effect = lower value

Measured: normalized growth

N#CCC(=O)N(Cc1ccccc1F)C(=O)NC1CCCCC1
inactive: [1] 0.993 | [2] 1.01 | [3] 0.994 | S. cerevisiae deletion strains, locus YDL134C, strain PPH21, stronger effect = lower value 0.98 | [4] 0.997 | [5] 1 | [6] 0.994 | [7] 0.987 | [8] 0.957 | [9] 0.974 | [10] 0.994 | [11] 0.963 | [12] 1 | [13] 0.915 | [14] 1 | [15] 0.989 | [16] 0.935 | [17] 0.996 | [18] 0.998 | [19] 1 | [20] 0.913 | [21] 0.988 | [22] 1.01 | [23] 1.01 | [24] 0.986 | [25] 1.01 | [26] 0.994 | [27] 0.866 | [28] 0.997

COC(=O)c1cccc([N+](=O)[O-])c1-c1c(C(=O)OC)cccc1[N+](=O)[O-]
inactive: [1] 0.995 | [2] 1.01 | [29] 1.03 | [3] 1.03 | [4] 1.02 | [5] 0.983 | [6] 1.03 | [8] 1.06 | [9] 0.997 | [10] 1.01 | [11] 0.981 | [13] 0.994 | [14] 0.999 | [15] 1.03 | [16] 0.97 | [17] 0.988 | [18] 0.99 | [19] 1.03 | [20] 0.971 | [30] 0.999 | [21] 1.03 | [22] 1.02 | [23] 1 | [24] 1.03 | [31] 1.08 | [25] 0.974 | [26] 1 | [27] 1.06 | [28] 1.02

O=C(O)c1cccc([N+](=O)[O-])c1C(=O)Nc1ccc(F)cc1
inactive: [1] 1.01 | [2] 0.996 | [29] 1.01 | [3] 1.01 | [4] 1.03 | [5] 0.98 | [6] 1.01 | [8] 1.1 | [9] 0.965 | [10] 1 | [11] 1.01 | [12] 0.986 | [14] 0.991 | [15] 1 | [17] 1.01 | [18] 0.998 | [19] 0.996 | [20] 0.932 | [30] 0.984 | [21] 1.01 | [22] 0.97 | [23] 1.02 | [24] 0.996 | [25] 0.979 | [26] 1.04 | [27] 1.04
active: [13] 1.22 [resistant] | [16] 1.19 [resistant]

CC(C)(C)c1cc(C(=O)NN)n[nH]1
inactive: [1] 1.01 | [2] 1.01 | [3] 0.973 | [4] 0.995 | [5] 1.01 | [6] 0.996 | [7] 1 | [8] 1.06 | [9] 1 | [32] 0.988 | [10] 0.997 | [11] 0.979 | [13] 1.08 | [14] 0.995 | [15] 1.15 | [16] 1.04 | [17] 1.04 | [18] 1 | [19] 0.984 | [20] 1 | [21] 0.991 | [22] 1.01 | [23] 0.997 | [24] 1 | [31] 1.09 | [25] 1.04 | [26] 0.953 | [27] 1.21 | [28] 1.01

O=c1cc(-c2ccccc2)[nH]c2nc(Cl)ccc12
inactive: S. cerevisiae deletion strains, locus YAL040C, strain CLN3, stronger effect = lower value 0.964 | S. cerevisiae deletion strains, locus YCL061C, strain MRC1 (second series), stronger effect = lower value 1 | [4] 1.01 | S. cerevisiae deletion strains, locus YDR363W, strain ESC2, stronger effect = lower value 0.979 | S. cerevisiae deletion strains, locus YER002W, strain NOP16, stronger effect = lower value 1.03 | [30] 0.962 | S. cerevisiae deletion strains, locus YNL175C, strain NOP13, stronger effect = lower value 0.989 | S. cerevisiae deletion strains, locus YNL197C, strain WHI3, stronger effect = lower value 1.01 | S. cerevisiae deletion strains, locus YNL224C, strain SQS1, stronger effect = lower value 0.977 | S. cerevisiae deletion strains, locus YOR083W, strain WHI5 (second series), stronger effect = lower value 0.989 | [25] 0.997 | [26] 1

Cc1cccc(NC(=O)c2ccccc2)c1
inactive: [1] 0.961 | [2] 0.958 | [3] 0.991 | [4] 0.974 | [5] 0.945 | [6] 0.951 | [7] 0.977 | [8] 0.827 | [9] 0.937 | [32] 0.946 | [10] 0.952 | [11] 0.913 | [12] 0.988 | [13] 0.809 | [14] 0.981 | [15] 0.897 | [16] 0.854 | [17] 0.924 | [18] 0.967 | [19] 0.973 | [30] 0.992 | [21] 0.973 | [22] 0.887 | [23] 0.98 | [24] 0.951 | [25] 0.971 | [26] 0.91 | [27] 0.798
